# Data reported in PubChem BioAssay AID588790 (National Center for Advancing Translational Sciences (NCATS), 2011).
# The campaign covered roughly 1,200 compounds. About 85 (7%) were called active. The call rests on the fitted dose curve. Many of the other results were omitted from the sample, so actives are more common in it than they were.
# Molecular target: Beta-2 adrenergic receptor (Homo sapiens) (UniProt P07550)
# Experiment: qHTS assay of beta-arrestin-biased ligands of beta2-adrenergic receptor: Hit Validation with GloSensor; on activation: 0% is about no effect
# Settings: W9-Glo22F cells, GloSensor cAMP luminescence, beta2AR agonism; activation: at 46.1 µM (top of the series)
# Summary of the method: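 W9-Glo22F cells plated and incubated overnight at 37 deg C, 5% CO2, then compounds pinned in. GloSensor reagent added, 10 min at room temperature, luminescence read.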
# Potency means the concentration at half of the fitted maximal effect.
# Beta-2 adrenergic receptor (Homo sapiens), sequence (P07550 whole entry, looked up): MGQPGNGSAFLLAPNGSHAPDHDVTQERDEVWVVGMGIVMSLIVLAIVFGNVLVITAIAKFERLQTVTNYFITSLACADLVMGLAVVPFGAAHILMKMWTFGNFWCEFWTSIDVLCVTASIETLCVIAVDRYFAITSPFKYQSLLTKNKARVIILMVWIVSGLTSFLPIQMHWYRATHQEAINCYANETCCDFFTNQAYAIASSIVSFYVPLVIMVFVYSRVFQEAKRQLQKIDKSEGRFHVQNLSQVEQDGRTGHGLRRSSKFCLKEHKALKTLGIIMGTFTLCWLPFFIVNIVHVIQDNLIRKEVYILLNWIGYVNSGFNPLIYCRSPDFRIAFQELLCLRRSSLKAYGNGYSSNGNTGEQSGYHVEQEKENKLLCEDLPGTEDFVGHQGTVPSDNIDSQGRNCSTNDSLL
SMILES,activation,Potency
S=c1[nH]nc(-c2ccco2)n1/N=C/C(Cl)=C/c1ccccc1,2.48% (inactive),–
CCC(C(=O)Nc1cc(C)nn1-c1nc(C)cc(C)n1)c1ccccc1 (stereo not given),–,18.4 µM (active)
CC(C)OC(=O)c1cn(-c2ccccc2)nc1-c1ccco1,–,23.1 µM (active)
O=C(CSc1n[nH]c(=O)n1-c1cccnc1)N1CCOCC1,-1.16% (inactive),–
CCc1ccc(CNc2ccc(O)cc2)cc1,-1.16% (inactive),–
O=C(CC(c1ccco1)S(=O)(=O)c1ccccc1)c1ccccc1 (stereo not given),-2.17% (inactive),–
C=CCNC(=S)Nc1cc(C)ccn1,0.306% (inactive),–
O=C(CS(=O)(=O)c1ccccc1)Nc1nc2ccccc2s1,-1.16% (inactive),–
CCN(CC)C(=O)[C@H]1CC(CC(=O)NCc2ccc(OC)c(OC)c2)C(=O)N2CCc3c([nH]c4ccccc34)[C@]12C (stereo not given in full),-1.16% (inactive),–
Cc1noc(C)c1COc1cccc(C(=O)Nc2ccccc2N2CCOCC2)c1,8.6% (inactive),–
CCOc1ccc(C(C)=O)cc1COC(=O)CN1C(=O)NC2(CCCC2)C1=O,5.51% (inactive),–
O=C(Oc1c(-c2ccco2)oc2ccccc2c1=O)c1cccnc1,–,32.6 µM (active)
COc1ccc(CN=C2NN=C(c3ccccc3)CS2)cc1,-1.16% (inactive),–
O=C(CNC(=O)c1ccccc1F)Nc1ccc2c(c1)OCO2,-2.33% (inactive),–
COc1cc(OC)c(NS(=O)(=O)c2cc(C(=O)OC(C)C(=O)NC3CC3)c(Cl)cc2Cl)cc1Cl (stereo not given),0% (inactive),–
CCNc1nc(NCC)nc(N(C)/N=C/c2ccco2)n1,–,20.6 µM (active)
COc1ccc(Nc2cc(Nc3cccc(OC)c3)ncn2)cc1,4.96% (inactive),–
O=C(NCc1ccco1)c1cccn2c(=O)c3c4c(sc3nc12)CCCC4,4.8% (inactive),–
CC1=NN(C(N)=S)C(=O)C1N=Nc1ccc(F)cc1 (stereo not given),0.306% (inactive),–
CCNC(=S)N/N=C(\C)c1cccc(C(F)(F)F)c1,2.48% (inactive),–
O=C(CN1C(=O)C2C3CC(C(Br)C3Br)C2C1=O)N1CCN(Cc2ccccc2)CC1 (stereo not given),0.153% (inactive),–
CC(C)CC(=O)NC(=S)Nc1ccc(Cl)cn1,-2.33% (inactive),–
COc1cnc(-c2ccccn2)nc1Oc1ccccc1,–,29.1 µM (active)
Cc1cccc(N=C2NC(=O)/C(=C/c3cccs3)S2)c1,–,1.03 µM (active)
COc1ccc(/C(C)=N/NC(=S)NCCc2ccccc2)c(O)c1,0% (inactive),–
Oc1ccc(NCc2cccs2)cc1,1.16% (inactive),–
Cc1ccccc1-c1nc2c3ccccc3nc(=S)n2[nH]1,8.6% (inactive),–

SMILES,activation,Potency
COc1ccccc1NS(=O)(=O)c1ccc(NC(=O)Cc2cccs2)cc1,–,32.6 µM (active)
CC(=O)c1cccc(CN2CCN(CCC(C)C)C(CCO)C2)c1 (stereo not given),0.153% (inactive),–
CC1CCN(c2c(NCc3ccc(C(=O)NCCc4ccc(Cl)cc4)cc3)c(=O)c2=O)CC1,-1.16% (inactive),–
S=c1nc(-c2ccccc2)[nH]c2ccc(Br)cc12,0% (inactive),–
Cc1ccc2nc(C)c(C(=O)N/N=C/c3cccs3)n2c1,0% (inactive),–
O=C1c2ccccc2-c2onc3ccc(Oc4ccccc4)c1c23,–,13 µM (active)
O=C(O)/C=C/c1nc(-c2ccccc2)n2ccccc12,–,25.9 µM (active)
COCCNC(=S)N/N=C(\C)c1ccc(Cl)c(Cl)c1Cl,-1.16% (inactive),–
CO/C=C\C=C/c1nnn(-c2ccc(Cl)cc2)n1,-1.16% (inactive),–
CC(/C=C/c1ccccc1)=N\NC(N)=S,0% (inactive),–
C=CCNC(=S)N/N=C(\C)c1cccc(OC)c1,7.28% (inactive),–
O=[N+]([O-])c1ccc(O)c2ncccc12,0.306% (inactive),–
COc1ccc(NS(=O)(=O)c2ccc3oc(SC4CCOC4=O)nc3c2)cc1 (stereo not given),-1.16% (inactive),–
CCC1CCCCN1CC(=O)Nc1cc(C)nn1-c1nc(C)cc(C)n1 (stereo not given),–,7.31 µM (active)
FC(F)(F)c1cc(Nc2ccccc2)nc(-c2ccccn2)n1,–,18.4 µM (active)
O=C(Cn1c(=O)c2sccc2n(Cc2cccc([N+](=O)[O-])c2)c1=O)NCCc1ccccc1,-1.16% (inactive),–
CCOC(=O)c1c(C)nc2c(c1-c1ccccc1)C(=O)CC(C)(C)C2,1.16% (inactive),–
CCn1c(SCC(=O)N/N=C/C=C\c2ccco2)nc2ccccc21,0% (inactive),–
O=C(O)C12CC3CC(C1)CC(n1ncc(N4CCN(c5ccccc5)CC4)c(Cl)c1=O)(C3)C2,0.306% (inactive),–
Cn1c(CNC(=O)c2ccccc2F)nnc1SCC(=O)c1ccccc1,-1.16% (inactive),–
C=C(C)c1cccc(C(C)(C)NC(=O)NC2CCN(Cc3ccccc3)CC2)c1,0.306% (inactive),–
NC(=S)N/N=C/c1ccc(-c2ccc([N+](=O)[O-])cc2)o1,0% (inactive),–
Cc1ccc(NC(=S)NC(NC(=O)c2ccco2)C(Cl)(Cl)Cl)cc1 (stereo not given),-1.16% (inactive),–
Cc1ccc(S(=O)(=O)N2CCN(C(C)C(=O)NCC(C)c3ccccc3)CC2)cc1 (stereo not given),-1.16% (inactive),–
CCNC(=S)N/N=C(\C)c1cccc(OC)c1,-1.16% (inactive),–
O=C(COC(=O)c1n[nH]c(=O)c2ccccc12)NCc1ccccc1,8.45% (inactive),–
Cc1ccc(NC(=S)NC(NC(=O)c2ccccc2)C(Cl)(Cl)Cl)c(C)c1 (stereo not given),-1.16% (inactive),–

SMILES,activation,Potency
COc1cccc(Oc2cnc(N)nc2-c2ccc(OC)cc2O)c1,–,23.1 µM (active)
CCNc1nc(NCC)nc(N/N=C/c2ccc(N(C)C)cc2)n1,-2.33% (inactive),–
Clc1ccccc1C1Nc2cccc3cccc(c23)N1,0% (inactive),–
CCCCCOCC1CC(C/C(C)=N/NC(N)=S)C(=O)O1 (stereo not given),-1.16% (inactive),–
CCc1cc2c(=O)[nH]c(-c3ccccn3)nc2s1,0.306% (inactive),–
Fc1ccccc1/C=N/Nc1ncnc2ccccc12,0.459% (inactive),–
Clc1cccc(Cl)c1C1Nc2cccc3cccc(c23)N1,-1.01% (inactive),–
C/C(=N\NC(=S)NC(C)C)c1ccccc1OC(F)F,-1.16% (inactive),–
Cc1cccc(NC(=S)N/N=C/c2cccc([N+](=O)[O-])c2)c1,-1.16% (inactive),–
COc1ccc(C(=O)N/N=C/C(Br)=C/c2ccccc2)cc1,-1.16% (inactive),–
COc1cc(/C=C2\SC(=N)N(c3ccc4c(c3)OCO4)C2=O)cc(OC)c1O,–,20.6 µM (active)
O=C(Oc1ccc(Cl)c2cccnc12)c1ccco1,-1.16% (inactive),–
Cc1ccc(-n2c(SCC(=O)NCc3ccco3)nc3c(sc4ccccc43)c2=O)cc1,-0.153% (inactive),–
COc1cc(/C(C)=N/NC(=S)NC(C)C)cc(OC)c1OC,–,18.4 µM (active)
COc1cc(CN(C2CCCCC2)S(=O)(=O)c2ccc(S(=O)(=O)N(C)C3CCCCC3)cc2)cc(OC)c1OC,-1.01% (inactive),–
CNc1cc(C)nc(-n2nc(C)cc2C)n1,-2.33% (inactive),–
NC(=S)NN=C(c1ccccc1)c1ccccc1,-1.16% (inactive),–
COC(=O)c1c(NC(=O)CS(=O)(=O)c2ccccc2)sc(C)c1C,0% (inactive),–
Cc1ccc(C)c(-n2c(SCC(=O)O)nc3sc4c(c3c2=O)CCCC4)c1,–,23.1 µM (active)
NC(=S)N/N=C/c1ccc(-c2ccccc2)o1,0% (inactive),–
CCc1cc2c(SCC(=O)Nc3ccc(Cl)cn3)ncnc2s1,0% (inactive),–
O=C(/C=C/c1ccc(N2CCCCC2)c([N+](=O)[O-])c1)c1ccc(S(=O)(=O)N2CCCC2)cc1,0% (inactive),–
CN(C)S(=O)(=O)c1cccc(NC(=S)N/N=C/c2ccco2)c1,0.306% (inactive),–
O=C(CC(=O)Nc1cccc(F)c1)Nc1cccc(F)c1,0% (inactive),–
COc1c(-c2ccc(O)c(O)c2)oc2cc(O)cc(O)c2c1=O,–,20.6 µM (active)
CN1CCN(C(=O)c2ccccc2[N+](=O)[O-])CC1,-1.16% (inactive),–
